# Measurements from PubChem BioAssay AID485358 (National Center for Advancing Translational Sciences (NCATS), 2010).
# Hit rate of the full screen: of about 340,000 compounds, about 1,800 (0.53%) were called active.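 Rule for the calls: active = activation over 3 SD above normal in the single-dose calcium agonist read (cut at about 30% in these data); inactive = the rest.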 This excerpt belongs to a sample that is enriched for actives.
# Target: D(2) dopamine receptor (Homo sapiens) (UniProt P14416)
# Sequence (P14416 whole entry, looked up): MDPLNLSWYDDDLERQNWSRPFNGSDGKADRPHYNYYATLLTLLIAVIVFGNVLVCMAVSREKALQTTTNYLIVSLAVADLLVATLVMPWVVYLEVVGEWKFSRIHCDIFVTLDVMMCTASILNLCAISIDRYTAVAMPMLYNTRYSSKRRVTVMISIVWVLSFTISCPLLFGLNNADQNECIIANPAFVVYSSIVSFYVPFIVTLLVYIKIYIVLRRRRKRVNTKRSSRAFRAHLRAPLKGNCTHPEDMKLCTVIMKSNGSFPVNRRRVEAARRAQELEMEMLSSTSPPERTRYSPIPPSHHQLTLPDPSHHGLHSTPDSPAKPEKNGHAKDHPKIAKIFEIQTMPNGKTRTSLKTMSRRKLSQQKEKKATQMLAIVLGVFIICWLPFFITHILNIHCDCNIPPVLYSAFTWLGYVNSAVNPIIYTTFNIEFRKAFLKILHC
# Experiment: HTS Assay for Allosteric Agonists of the Human D2 Dopamine Receptor: Primary Screen for Agonists; note: 0% is about no effect
# Settings: HEK293 T-REx D2 cells, calcium flux agonist mode; at 2 µM; active compounds read high
# Summary of the method: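 HEK293 Trex D2 cells, tetracycline-induced, o/n 30 C 5% CO2; no-wash Ca dye, RT 30–90 min; 10-cycle baseline, 23 nl cpd added, kinetic Ca read 180 s; agonist hits = positive Ca response.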
row,SMILES,activation
1,COc1ccccc1-c1ccnc2[nH]n(-c3ccccc3)c(=O)c12,-0.0633% (inactive)
2,Cc1ccc(CN2C(=O)N/C(=C/c3cc(C)n(-c4ccccn4)c3C)C2=O)cc1,-1.58% (inactive)
3,O=C(Cc1ccc(Br)cc1)N1CCN(c2ccccn2)CC1,0.551% (inactive)
4,Cc1ccc(NC(=O)C2CCCN(S(=O)(=O)c3c(C)noc3C)C2)c(C)c1 (stereo unspecified),-0.264% (inactive)
5,COc1cc(OC)c(NC(=O)Cc2ccc(-n3c(C)nc4cccnc43)cc2)cc1Cl,-0.621% (inactive)
6,O=C(NC1CCCCC1)c1ccc2c(=O)n(CC3CCCO3)c(=O)[nH]c2c1 (stereo unspecified),31.5% (active)
7,Cc1ccc(C)c(N2CCN(c3ccc4cc(S(=O)(=O)N5CCC(C)CC5)ccc4n3)CC2)c1,0.192% (inactive)
8,COc1ccc(-c2nn(CC(=O)Nc3ccccc3F)c3c2cnc2ccc(F)cc23)cc1,0.341% (inactive)
9,CCOC(=O)c1c(C)[nH]c(C)c1S(=O)(=O)NCC(=O)NCc1cccc(C)c1,0.112% (inactive)
10,CC(C)c1csc(CN2CCC(CO)(Cc3ccccc3)CC2)n1,0.222% (inactive)
11,Cc1ccc(Nc2ccc3cc(S(=O)(=O)N4CCCCC4)ccc3n2)cc1F,0.936% (inactive)
12,Cc1ccc(CN2CCN(c3ncccn3)CC2)c(C)c1,71.3% (active)
13,COC(=O)c1ccc(-c2nc3cc(NC(C)=O)ccc3o2)cc1,-2.97% (inactive)
14,CCN(CC)c1ccc2oc(=O)c(C)nc2c1,33.2% (active)
15,Cc1nc(N2CCN(c3ccccn3)CC2)c2c(C)c(C(=O)Nc3ccc(F)cc3)sc2n1,-0.199% (inactive)
16,CCn1cc(C(=O)N2CCN(C3CCCCC3)CC2)c2cc(OC)c(OC)cc2c1=O,0.186% (inactive)
17,CC(=O)NCC(O)c1ccc([N+](=O)[O-])cc1 (stereo unspecified),-2.19% (inactive)
18,Cc1ccc(Cl)cc1NC(=O)/C(C#N)=C\c1cn(Cc2ccc(F)cc2)c2ccccc12,0.348% (inactive)
19,O=S(=O)(NCCc1nnc2ccc(SCc3ccc(Cl)cc3Cl)nn12)c1ccccc1,0.55% (inactive)

row,SMILES,activation
1,Cc1n[nH]c(C)c1S(=O)(=O)N1CCCC(C(=O)NCC2COc3ccccc3O2)C1 (stereo unspecified),57.1% (active)
2,CCOc1cc2[nH]c(=S)n(CCN3CCCCC3C)c(=O)c2cc1OCC (stereo unspecified),30.2% (active)
3,CC1=Nc2cc(C(=O)NCc3ccc(C)cc3)ccc2Sc2ccc(Cl)cc21,0.834% (inactive)
4,COc1ccccc1NC(=O)C(=O)c1cc(C)n(-c2ccccc2F)c1C,-1.58% (inactive)
5,Cc1c(Cl)cccc1-c1ccc(CNCCCSc2nnnn2C)o1,0.946% (inactive)
6,N#C/C(=C/c1ccc(N2CCOCC2)o1)C(=O)N1CCOCC1,7.75% (inactive)
7,CS(=O)(=O)c1ccc(Cl)c(NC(=O)COC(=O)c2cccc(S(=O)(=O)N3CCCC3)c2)c1,-0.318% (inactive)
8,CCn1cc(C(=O)NCc2ccc3c(c2)OCO3)c2cc(OC)c(OC)cc2c1=O,-0.995% (inactive)
9,CCCCc1nn2c(=O)cc(COC(=O)c3ccc(NC(=O)c4ccccc4C)cc3)nc2s1,8.52% (inactive)
10,Nc1c(C(=O)c2cccs2)sc2nsc(SCCN3CCCCC3)c12,52.2% (active)
11,CCn1cc(C(=O)N2CCN(Cc3ccc4c(c3)OCO4)CC2)c2cc(OC)c(OC)cc2c1=O,51.1% (active)
12,O=CN1CCN(C(=O)c2ccc(Br)o2)CC1,0.34% (inactive)
13,COc1cccc(-c2ccc3c(c2)S(=O)(=O)c2cccc(C(=O)O)c2C3=O)c1OC,1.73% (inactive)
14,CC1(c2ccc(Cl)cc2)NC(=O)N(CC(=O)c2ccc3c(c2)OCO3)C1=O (stereo unspecified),6.26% (inactive)
15,CS(=O)(=O)N1CCN(CC(=O)NC2CCCC2)CC1,-0.0909% (inactive)
16,COc1cc(C(CC(=O)NCCC(C)C)N2Cc3ccccc3C2=O)cc(OC)c1OC (stereo unspecified),2.01% (inactive)
17,CCC(=O)Nc1cccc(C(=O)OCc2cc(=O)n3nc(CC)sc3n2)c1,3.26% (inactive)
18,Cc1cc(=O)oc2cc(OCCC[n+]3ccccc3)ccc12,0.774% (inactive)
19,CCOc1ccc(N(Cc2ccccc2)C(=O)c2nc(S(C)(=O)=O)ncc2Cl)cc1,10% (inactive)

row,SMILES,activation
1,Cc1ccccc1NC(=O)c1cc2c([nH]c1=O)CC(C)(C)CC2=O,0.0984% (inactive)
2,O=C(NC1CC(=O)N(c2ccc(F)cc2)C1)C1CCCCC1 (stereo unspecified),1.31% (inactive)
3,CN(C)C(=O)c1nc2ccc(Cl)cn2c1CN1CCN(c2ncccn2)CC1,5.69% (inactive)
4,CC(=O)Nc1ccc(OCC(O)CN2CCN(c3ccccc3Cl)CC2)cc1 (stereo unspecified),71.6% (active)
5,COc1ccccc1NC(=O)CCN1CCN(c2ccc(Cl)cc2)CC1,-0.695% (inactive)
6,O=C1Nc2ccccc2/C1=C/c1ccnc2ccccc12,1.57% (inactive)
7,O=C(CCN1CCN(c2ccccc2)CC1)NNC(=S)Nc1ccccc1,56.1% (active)
8,CCN1CCN(CCCNC(=O)c2ccc3c(c2)sc2nc(-c4ccc(OC)cc4)cn23)CC1,1.86% (inactive)
9,Cc1ccc(CNC(=O)c2cccc3c2C(=O)c2ccc(N4CCC(C)CC4)cc2S3(=O)=O)cc1,32% (active)
10,Cn1ccc2cc(S(=O)(=O)N3CCCC(C(=O)NCc4ccccc4F)C3)ccc21 (stereo unspecified),-0.715% (inactive)
11,CCOc1ccccc1C(=O)NC1(C(F)(F)F)NC(=O)N(CCc2ccc(OC)c(OC)c2)C1=O (stereo unspecified),-1.49% (inactive)
12,CCCCCC(=O)NC(=S)NNC(=O)c1ccc([N+](=O)[O-])cc1,2.53% (inactive)
13,CCN(C(=O)Cn1c(=O)nc(-c2ccccc2)c2cc(Cl)ccc21)c1cccc(C)c1,6.7% (inactive)
14,CCCCCn1c(=O)[nH]c2cc(C(=O)NCCCN3CCCCC3C)ccc2c1=O (stereo unspecified),1.64% (inactive)
15,CCn1c(=O)cc(OCC(=O)Nc2cc(Cl)c(OC)cc2OC)c2ccccc21,-0.253% (inactive)
16,Cn1c(C(=O)NCCCN2CCN(c3cccc(Cl)c3)CC2)cc2c(=O)n(C)c3ccccc3c21,60.1% (active)
17,Cc1c(NC(=O)c2cc(=O)c3ccccc3o2)c(=O)n(-c2ccccc2)n1C,0.0233% (inactive)
18,Cc1c(Cl)cccc1NC(=O)CCC(=O)N/N=C/c1ccco1,0.478% (inactive)
